The source of these data is PubChem BioAssay (NCATS).

Entries with a potency or affinity are not part of this list. A number with no mark means an inactive call. How the calls were made is not given here.
Further: 0% is about no effect.

The conditions of this assay: Ebola virus entry assay, green fluorescence channel.
On to `CCCCC(CC)CN1CN(CC(CC)CCCC)CC(C)(N)C1` (stereo not drawn), for which the efficacy is -31.6%.
In the case of `Cc1cccc(C)c1OCC(=O)N[C@@H](Cc1ccccc1)[C@@H](O)C[C@H](Cc1ccccc1)NC(=O)[C@H](C(C)C)N1CCCNC1=O`, the efficacy was 20.6%.
Then `c1ccc2c(c1)CCCC2C1=NCCN1` (stereo not drawn), with -12.9%; and `CN1CC[C@]23c4c5ccc(O)c4O[C@H]2[C@@H](O)C=C[C@H]3[C@H]1C5`, with 19.5%.
The result for `CCCCCCCCCCCCCCCCN` reads -37.3%; that for `CC1CN(c2cc3c(cc2F)c(=O)c(C(=O)O)cn3-c2ccc(F)cc2F)CCN1` (stereo not drawn), 9.66%.
Turning to `CN(C)C(=O)Oc1ccc[n+](C)c1`, the efficacy is 18%.
Consider `Cc1ccc(C(C)C)c(O)c1`, for which the efficacy is -16.9%.
For the molecule `Nc1ccc(C(=O)Nc2ccccc2N)cc1`, the efficacy is -27%.
In the case of `FC1(F)C(F)(F)C(F)(F)C2(F)C(F)(F)C(F)(F)C(F)(F)C(F)(F)C2(F)C1(F)F` (stereo not drawn), the efficacy was -14%.
For the molecule `O=C(O)/C=C\C(=O)O`, the efficacy is 12.7%.
Regarding `COc1ccc(Cc2cnc(N)nc2N)cc1OC`, the efficacy was -23.5%.
Take `C[C@H](N)C(=O)c1ccccc1`: the efficacy was 31.4%.
With `COc1ccc(/C(C)=C/C(=O)O)c(OC)c1`, the efficacy was -13.7%.
`C=CCc1ccc(O)c(OC)c1`: the efficacy was 23.7%.
Regarding `O=C(O)c1ccc(S(=O)(=O)N(Cl)Cl)cc1`, the efficacy is -27.5%.
For `CC(C)=CCC1C(=O)N(c2ccccc2)N(c2ccccc2)C1=O`, the efficacy is -18%.
The result for `CC(C)=CCC[C@@](C)(O)[C@H]1CC=C(C)CC1` reads -15.6%.
